Measured values: PubChem BioAssay AID686978 (National Center for Advancing Translational Sciences (NCATS), 2013)
Hit rate of the full screen: of about 420,000 compounds, about 64,000 (15%) were called active. Roughly 27% stayed inconclusive and do not appear here. The call rests on the fitted dose curve; in most records, active means well fitted inhibition curve with a large enough effect; inconclusive means small, poorly fitted or top-dose-only effect; inactive means flat fitted curve, though single readings scatter. A selection follows. Where a call stands in place of a potency, no number is given.

Test: qHTS for Inhibitors of human tyrosyl-DNA phosphodiesterase 1 (TDP1): qHTS in cells in absence of CPT; further: nearly all actives have a fitted effect of over 55% in size
Settings: DT40 Tdp1-/- hTDP1 cells, no CPT, ATP luminescence, 48 h; activity change, negative = growth inhibition: at 46.2 µM (top of the series)
Outline: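 DT40 Tdp1-/-;hTDP1 cells, no CPT (DMSO vehicle only), 400 cells/well; compounds pin-transferred; ≥48 hr, 37 °C; CellTiter-Glo 30 min RT dark, luminescence read.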
Potency means the concentration at half of the fitted maximal effect.

Compound | Potency
CCOc1ccc(C(=O)Nc2nccs2)cc1[N+](=O)[O-] | inactive
C=C1c2cc(CC)ccc2NC(=O)N1c1ccc(C)cc1 | inactive
CN(c1ccccc1)S(=O)(=O)c1ccc(Cl)c(C(=O)OCC(=O)N2CCOCC2)c1 | inactive
CC1(C)Cc2c(cnn2-c2cccc(F)c2)C(NC(=O)c2cc[n+]([O-])cc2)C1 (configuration not stated) | inactive
COc1ccc(NC(=O)CN2C(=O)NC(C)(c3ccccc3)C2=O)cn1 (configuration not stated) | inactive
Cc1cccc(CC2(O)C(=O)Nc3ccccc32)n1 (configuration not stated) | inactive
COc1ccc(CC(=O)n2nc(-c3cccnc3)nc2N)cc1 | inactive
O=C(C1=C[C@H](c2coc3ccccc3c2=O)C[C@H](OCc2ccc(CO)cc2)O1)N1CCN(Cc2ccccc2)CC1 | 18.4 µM (active)
C=CCNC(=S)N/N=C/c1ccc(C)s1 | 7.31 µM (active)
CSc1ccc(NC(=O)/C=C/C(=O)O)cc1 | inactive
COc1cc(OC)c(/C=N/NC(=O)c2ccc([N+](=O)[O-])cc2)cc1Br | inactive
CCOc1ccccc1CN1CCN(C2CCC2)CC1CCO (configuration not stated) | inactive
COc1ccc(CNC(=O)COc2cccnc2[N+](=O)[O-])cc1 | inactive
CCCCOc1ccc(-c2ncc(C(=O)OCC)c(N)n2)cc1 | inactive
COc1ccc(OC(C)C(=O)Nc2cccnc2)cc1 (configuration not stated) | inactive
O=C(c1cccc(Cl)c1)N1CCN(CCc2ccncc2)CC1 | inactive
O=C(CC1CCCCC1)NCc1ccccc1 | inactive
CSc1ccc(CCNC(=O)CS(=O)(=O)Cc2nc(-c3ccccc3F)oc2C)cc1 | inactive
O=C(Cn1ncc2c3ccccc3n(Cc3ccccc3)c2c1=O)NCc1ccccn1 | inactive
CCCNC(=O)C1(C)CCCN(C(=O)c2cccc(OC(C)=O)c2C)C1 (configuration not stated) | inactive
CC1CC(C)(C)n2c(O)c(N=NC(N)=S)c3cccc1c32 (configuration not stated) | inactive
CSc1ccc(S(=O)(=O)N2CCC(C(=O)NCCc3ccccc3)CC2)cc1 | inactive
COc1cc(C(=O)N2CCN(C(=O)COc3cccc(C)c3)CC2)cc(OC)c1OC | inactive
COC(=O)CCCC1=CC2=CC(=O)C(C)(OC(=O)c3cccs3)C(=O)C2=CN1c1cccc(C#N)c1 (configuration not stated) | inactive
CC(C)(C)NC(=O)CN1CCC(NC(=O)C23CC4CC(CC(C4)C2)C3)CC1 | inactive
O=C(CCCN1C(=O)/C(=C/c2ccccc2)SC1=S)Nc1ccc(O)cc1 | inactive

Compound | Potency
CCCn1nc(NS(=O)(=O)c2ccccc2)c2cc3cc(C)ccc3nc21 | inactive
Cc1ccc(-c2nc3ccccn3c2Nc2c(C)cccc2C)o1 | 18.4 µM (active)
CS(=O)(=O)N(CC(=O)N1CCN(Cc2ccccc2)CC1)c1ccc2c(c1)OCCO2 | inactive
CCOc1ccc2nc(NCCNS(=O)(=O)c3ccccc3)c(C#N)cc2c1 | inactive
O=C(NCc1ccco1)c1cccn2c(=O)c3c4c(sc3nc12)CCCC4 | 7.31 µM (active)
CN1C(=O)c2ccc(NC(=O)c3c(F)c(F)c(F)c(F)c3F)cc2C1=O | inactive
CCOC(=O)Cn1c(N)c(C(=O)OC)sc1=S | inactive
CC(=O)N1CCCc2ccc(NS(=O)(=O)c3ccc(F)cc3F)cc21 | inactive
CC(C)(C)NC(=O)NC(=O)COC(=O)C1(C)CC1(Cl)Cl (configuration not stated) | inactive
Cc1cccc(NC(=O)c2nc(S(=O)(=O)Cc3ccccc3)ncc2Cl)c1 | 2.06 µM (active)
CS(=O)(=O)Nc1ccc(C(=O)N2CCCC2)cc1 | inactive
COc1ccc(N2CCN(C(=O)[C@@H](NC(=O)c3cc(OC)cc(OC)c3)C(C)C)CC2)cc1 | 8.2 µM (active)
CC(NC(=O)CC1SC(N)=NC1=O)c1ccccc1 (configuration not stated) | inactive
COc1ccc(-c2[nH][nH]c(=O)c2NC(=O)c2ccc([N+](=O)[O-])cc2)cc1 | inactive
O=C(c1ccccc1)N1CCN(c2cc(-c3ccccc3)nc3cc(-c4cccc(Cl)c4)nn23)CC1 | 14.6 µM (active)
COc1ccc(N2C(=O)C3CCCN3C2c2cccc(OC)c2)cc1 (configuration not stated) | inactive
COc1cc(C(=O)Nc2ccc(-n3c(C)nc4ccccc4c3=O)cc2)cc(OC)c1OC | 18.4 µM (active)
Cc1ccn(CC(=O)N2N=C(C(F)F)CC2(O)C(F)F)n1 (configuration not stated) | inactive
O=C(NCCCn1ccnc1)c1ccccc1F | inactive
Cc1cc(C)c(S(=O)(=O)N2CCC(C(=O)OCc3c(C)noc3C)CC2)c(C)c1 | inactive
CCOc1cc(CNCc2ccccn2)ccc1OCC(=O)NC(C)(C)C | inactive
CCOC(=O)C1CCN(c2c(Nc3cc(C)cc(C)c3)c(=O)c2=O)CC1 | 16.4 µM (active)
COc1ccc(S(=O)(=O)c2c[nH]c(=S)[nH]c2=O)cc1Cl | inactive
Cc1cccc(NC(=O)N2CCN(C)c3ncccc32)c1C | inactive
O=C(O)c1ccc(/C=N/NC(=O)c2ccc(Br)cc2)cc1 | inactive
O=C1N/C(=N\N=C\c2ccco2)SC1Cc1ccc(F)cc1 (configuration not stated) | inactive
